Experimental data from PubChem BioAssay (NCATS).
Where “and” joins values, the source holds several entries; their conditions need not be identical. Identical values can stand only once. Inconclusive results are not listed. The source holds several records for some structures; these can differ, active in one and inactive in another. Calls of active or inactive are those of the source. Calls come from the whole dose curve; as a rule, active = well fitted curve in the direction sought with a large enough effect; inconclusive = small, poorly fitted or top-dose-only effect, or another doubt; inactive = no such curve, though single readings can be large; an effect the other way counts as inactive or inconclusive.

Columns and labels:
SC27B = assay: qHTS profiling for inhibitors of Plasmodium falciparum proliferation (AID 504749); note: nearly all actives have a fitted effect of over 60% in size; note: potency is the fitted concentration of half-maximal effect; conditions: P. falciparum in erythrocytes, SYBR Green DNA, 72 h; series mostly up to 28.7 µM
Method in brief: (§1)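 Infected RBCs, 0.3% parasitemia/2.5% Hct final; cpd 72 h, 37 C, 5% CO2; lysis buffer with saponin/triton/SYBR Green I, o/n RT dark; FI 485/535; norm. to artemisinin (0.29 uM) and DMSO.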

TAB109 = assay: as above; conditions: P. falciparum in erythrocytes, SYBR Green DNA, 72 h; series mostly up to 28.7 µM
Method in brief: as §1

TAB113 = assay: as above; conditions: P. falciparum in erythrocytes, SYBR Green DNA, 72 h; series mostly up to 28.7 µM
Method in brief: as §1

TAB165 = assay: as above; conditions: P. falciparum in erythrocytes, SYBR Green DNA, 72 h; series mostly up to 28.7 µM
Method in brief: as §1

W2 = assay: as above; conditions: P. falciparum in erythrocytes, SYBR Green DNA, 72 h; series mostly up to 28.7 µM
Method in brief: as §1

CRL-7250 = normal cell line; assay: Cytotoxic Profiling of Annotated Libraries Using Quantitative High-Throughput Screening (AID 1296008); conditions: Five cell lines viability, CellTiter-Glo ATP luminescence, 48-72 h; max response: stronger effect = lower value; note: nearly all actives have a fitted effect of over 60% in size; note: potency is the fitted concentration of half-maximal effect; for max response: % is set by controls: 0 for no effect and ±100 for the full control effect
Method in brief: (§2)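 Cytotoxicity was measured as CellTiter-Glo ATP luminescence, read after 10 min at room temperature. Compound treatment of the cells lasted 48 or 72 hr at 37 degrees Celsius in a qHTS format.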

HEK293 = assay: as above; conditions: Five cell lines viability, CellTiter-Glo ATP luminescence, 48-72 h; max response: stronger effect = lower value
Method in brief: as §2

HaCat [1] = assay: as above; conditions: Five cell lines viability, CellTiter-Glo ATP luminescence, 48-72 h; max response: stronger effect = lower value
Method in brief: as §2

KB-3-1 = assay: as above; conditions: Five cell lines viability, CellTiter-Glo ATP luminescence, 48-72 h; max response: stronger effect = lower value
Method in brief: as §2

NIH3T3 [2] = assay: as above; conditions: Five cell lines viability, CellTiter-Glo ATP luminescence, 48-72 h; max response: stronger effect = lower value
Method in brief: as §2

HACAT [3] = assay: qHTS assay to identify novel small-molecules to repurpose for Merkel cell carcinoma treatment (AID 1296009); conditions: MCC and control cell lines, CellTiter-Glo viability, 72 h; series mostly up to 44.8 µM; note: nearly all actives have a fitted effect of over 60% in size; note: potency is the fitted concentration of half-maximal effect
Method in brief: (§3)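 72 hr, 37 degree celsius; NPC 8-pt / MIPE 11-pt dose response; compound pinned in DMSO; CellTiter-Glo, 10 min RT, luminescence; normalized to no-cell and DMSO controls.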

HEK293T = assay: as above; conditions: MCC and control cell lines, CellTiter-Glo viability, 72 h; at 44.8 µM (top of the series) unless noted
Method in brief: as §3

MCC-13 = assay: as above; conditions: MCC and control cell lines, CellTiter-Glo viability, 72 h; series mostly up to 46 µM
Method in brief: as §3

MCC-26 = assay: as above; conditions: MCC and control cell lines, CellTiter-Glo viability, 72 h; series mostly up to 46 µM
Method in brief: as §3

MKL-1 = assay: as above; conditions: MCC and control cell lines, CellTiter-Glo viability, 72 h; series mostly up to 46 µM
Method in brief: as §3

MKL-2 = assay: as above; conditions: MCC and control cell lines, CellTiter-Glo viability, 72 h; series mostly up to 46 µM
Method in brief: as §3

C33A = assay: Primary qHTS to identify gynecologic anti-cancer compounds using libraries of approved drugs and bioactive compounds (AID 1345084); conditions: Gynecologic cancer cell panel viability, ATPlite luminescence, 48 h; series mostly up to 57.5 µM; note: % is set by controls: 0 for no effect and ±100 for the full control effect; nearly all actives have a fitted effect of over 55% in size
Method in brief: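 48 h compound exposure at 37 C, 5% CO2; five-point qHTS. ATPlite luminescence readout of cell ATP.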

NIH3T3 [4] = assay: qHTS assay to identify novel small-molecules to repurpose for Merkel cell carcinoma treatment (AID 1296009); conditions: MCC and control cell lines, CellTiter-Glo viability, 72 h; series mostly up to 44.8 µM; note: nearly all actives have a fitted effect of over 60% in size; note: potency is the fitted concentration of half-maximal effect
Method in brief: as §3

UISO = assay: as above; conditions: MCC and control cell lines, CellTiter-Glo viability, 72 h; series mostly up to 46 µM
Method in brief: as §3

WaGa = assay: as above; conditions: MCC and control cell lines, CellTiter-Glo viability, 72 h; series mostly up to 46 µM
Method in brief: as §3

N[C@@H](Cc1c[nH]c2ccc(O)cc12)C(=O)O
inactive: Potency (SC27B) | Potency (TAB109) | Potency (TAB113) | Potency (TAB165) | Potency (W2) | max response (CRL-7250) -11.6% | outcome (CRL-7250) | max response (HEK293) 2.68% | outcome (HEK293) | outcome (HaCat [1]) | max response (KB-3-1) 5.77% and -8.69% | max response (NIH3T3 [2]) -0.603% and 4.53% | outcome (HACAT [3]) | outcome (HEK293T) | Potency (MCC-13) | Potency (MCC-26) | Potency (MKL-1) | Potency (MKL-2) | Potency (C33A)

O=C(c1ccc(F)cc1)C1CCN(CCn2c(=O)[nH]c3ccccc3c2=O)CC1
inactive: Potency (SC27B) | Potency (TAB109) | Potency (TAB113) | Potency (TAB165) | max response (CRL-7250) -21.4% and 4.56% | outcome (CRL-7250) | max response (HEK293) -0.877% and -3.18% | max response (HaCat [1]) -0.754% and -2.78% and -3.98% | max response (KB-3-1) -2.16% and 6.29% | outcome (NIH3T3 [2]) | Potency (MCC-13) | Potency (MCC-26) | Potency (MKL-1) | Potency (MKL-2) | outcome (NIH3T3 [4]) | Potency (UISO) | Potency (WaGa) | Potency (C33A)

NC(=O)NO
inactive: Potency (SC27B) | Potency (TAB109) | Potency (TAB113) | Potency (TAB165) | Potency (W2) | max response (HEK293) 4.27% | max response (HaCat [1]) -18.6% | max response (KB-3-1) 2.92% | max response (NIH3T3 [2]) 2.15% | Potency (MKL-1) | Potency (WaGa) | Potency (C33A)
inactive and 2.96 µM (active): Potency (MCC-13)
inactive and 10.5 µM (active): Potency (MCC-26)
active: Potency (CRL-7250) 13.2 µM | Potency (HEK293) 0.0526 µM | Potency (KB-3-1) 6.62 µM | Potency (NIH3T3 [2]) 18.7 µM
inactive and 372 nM (active): Potency (MKL-2)
inactive and 4.69 µM (active): Potency (UISO)

Clc1ccc2nsnc2c1NC1=NCCN1
inactive: Potency (SC27B) | Potency (TAB109) | Potency (TAB113) | Potency (TAB165) | Potency (W2) | max response (CRL-7250) 0.544% and 2.61% | max response (HEK293) -8.03% | outcome (HEK293) | max response (HaCat [1]) 2.64% | outcome (HaCat [1]) | max response (KB-3-1) -0.508% and 0.187% | max response (NIH3T3 [2]) 1.46% | outcome (NIH3T3 [2]) | outcome (HACAT [3]) | outcome (HEK293T) | Potency (MCC-13) | Potency (MCC-26) | Potency (MKL-1) | Potency (MKL-2) | outcome (NIH3T3 [4]) | Potency (UISO) | Potency (WaGa) | Potency (C33A)

COc1ccc(C2CNC(=O)C2)cc1OC1CCCC1 (stereo not drawn)
inactive: max response (CRL-7250) -1.68% | outcome (CRL-7250) | max response (HEK293) 0.111% | outcome (HEK293) | max response (HaCat [1]) -13.7% | outcome (HaCat [1]) | max response (KB-3-1) 0.0275% and -1.99% | max response (NIH3T3 [2]) -5.87% | outcome (NIH3T3 [2]) | outcome (HACAT [3]) | outcome (HEK293T) | Potency (MCC-13) | Potency (MCC-26) | Potency (MKL-1) | Potency (MKL-2) | outcome (NIH3T3 [4]) | Potency (UISO) | Potency (WaGa) | Potency (C33A)

CC(C)(C)C(=O)Oc1ccc(S(=O)(=O)Nc2ccccc2C(=O)NCC(=O)O)cc1
inactive: Potency (SC27B) | Potency (TAB109) | Potency (TAB113) | Potency (TAB165) | Potency (W2) | max response (CRL-7250) 4.89% | outcome (CRL-7250) | max response (HEK293) -6.47% | outcome (HEK293) | max response (HaCat [1]) -9.37% | outcome (HaCat [1]) | max response (KB-3-1) -8.85% | outcome (KB-3-1) | max response (NIH3T3 [2]) -7.41% and -3.91% | outcome (HACAT [3]) | outcome (HEK293T) | Potency (MCC-13) | Potency (MCC-26) | Potency (MKL-1) | Potency (MKL-2) | Potency (UISO) | Potency (WaGa) | Potency (C33A)

COc1ccc2[nH]cc(CCNC(C)=O)c2c1
inactive: Potency (SC27B) | Potency (TAB109) | Potency (TAB113) | Potency (TAB165) | Potency (W2) | max response (CRL-7250) -2.01% and -27.6% | max response (HEK293) 0.212% | outcome (HEK293) | max response (HaCat [1]) -2.62% | outcome (HaCat [1]) | max response (KB-3-1) 5.26% and 4.62% | max response (NIH3T3 [2]) 1.71% | outcome (NIH3T3 [2]) | outcome (HACAT [3]) | outcome (HEK293T) | Potency (MCC-13) | Potency (MCC-26) | Potency (MKL-1) | Potency (MKL-2) | outcome (NIH3T3 [4]) | Potency (UISO) | Potency (WaGa) | Potency (C33A)

C[C@H]1c2cccc(O)c2C(O)=C2C(=O)[C@]3(O)C(O)=C(C(N)=O)C(=O)[C@@H](N(C)C)[C@@H]3[C@@H](O)[C@@H]21
inactive: max response (CRL-7250) -2.19% | outcome (CRL-7250) | max response (HEK293) -8.48% | outcome (HaCat [1]) | max response (KB-3-1) 10.8% and -8.7% | max response (NIH3T3 [2]) 1.59% | outcome (NIH3T3 [2]) | outcome (HACAT [3]) | Potency (MCC-13) | Potency (MCC-26) | Potency (MKL-1) | Potency (MKL-2) | outcome (NIH3T3 [4]) | Potency (WaGa) | Potency (C33A)

Cc1ccc(-c2cc(C(F)(F)F)nn2-c2ccc(S(N)(=O)=O)cc2)cc1
active: Potency (W2) 6.75 µM
inactive: max response (CRL-7250) -3.61% | outcome (CRL-7250) | max response (HEK293) -17.2% | max response (HaCat [1]) 4.57% and -3.85% | outcome (HaCat [1]) | max response (KB-3-1) -4.37% and -12.4% | outcome (KB-3-1) | max response (NIH3T3 [2]) 4.24% | outcome (HACAT [3]) | Potency (MCC-13) | Potency (MCC-26) | Potency (MKL-1) | Potency (MKL-2) | Potency (UISO) | Potency (WaGa) | Potency (C33A)

NC(=O)OCC(COC(N)=O)c1ccccc1
inactive: Potency (SC27B) | Potency (TAB109) | Potency (TAB113) | Potency (TAB165) | max response (CRL-7250) 2.98% and -7.95% | max response (HEK293) -9.25% | outcome (HEK293) | outcome (HaCat [1]) | max response (KB-3-1) -1.19% | max response (NIH3T3 [2]) -0.687% | outcome (NIH3T3 [2]) | outcome (HACAT [3]) | outcome (HEK293T) | Potency (MCC-13) | Potency (MCC-26) | Potency (MKL-1) | Potency (MKL-2) | outcome (NIH3T3 [4]) | Potency (UISO) | Potency (WaGa) | Potency (C33A)
